“And” between values parts separate entries of the source, which are not always exact repeats. Equal entries are not always repeated. The source made the active and inactive calls. How the calls were made is not given here.
Assays:
[1] = system: Aerobactin synthetase IucA (Klebsiella pneumoniae hvKP1); assay: Biochemical IucA enzyme inhibition primary screen of the Spectrum library (AID 1346200); conditions: malachite green pyrophosphate, A620, at 8 µM, hits give low values;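 further: 100% = wells without compound and 0% = wells lacking enzyme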
[2] = system: Aerobactin synthetase IucA (Klebsiella pneumoniae, hypervirulent); assay: IucA enzyme inhibition, biochemical, LOPAC library, absorbance readout (AID 1346212); conditions: IucA enzyme assay, absorbance (OD) readout; hits give low values;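 tested at 8 µM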;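 further: 100% = no compound wells and 0% = no enzyme wells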

`COCCOC(=O)C1=C(C)NC(C)=C(C(=O)OC(C)C)C1c1cccc([N+](=O)[O-])c1` (stereo unspecified) was tested, and the activity remaining [1] was 118% (inactive) and the remaining activity [2] was 111% (inactive).
With `NS(=O)(=O)c1cc(C(=O)O)c(NCc2ccco2)cc1Cl` the activity remaining [1] was 105% (inactive) and the remaining activity [2] was 97.8% (inactive).
For `CCn1nc(C(=O)O)c(=O)c2cc3c(cc21)OCO3`, the activity remaining [1] was 112% (inactive) and the remaining activity [2] was 111% (inactive).
`c1ccc2c(CC3=NCCN3)cccc2c1` was tested, and the activity remaining [1] was 106% (inactive) and the remaining activity [2] was 115% (inactive).
For `CN(C)c1ccc(O)c2c1C[C@H]1C[C@H]3[C@H](N(C)C)C(=O)C(C(N)=O)=C(O)[C@@]3(O)C(=O)C1=C2O`, the activity remaining [1] was 105% (inactive) and the remaining activity [2] was 110% (inactive).
With `CNCCC=C1c2ccccc2CCc2ccccc21` the activity remaining [1] was 122% (inactive) and the remaining activity [2] was 113% (inactive).
With `CN1CCC[C@@H]1CCO[C@](C)(c1ccccc1)c1ccc(Cl)cc1` the activity remaining [1] was 99.3% (inactive) and the remaining activity [2] was 109% (inactive).
`NC[C@H](O)c1ccc(O)c(O)c1` was tested, and the activity remaining [1] was 107% (inactive) and the remaining activity [2] was 118% (inactive).
With `CN(C)CCOC(c1ccccc1)c1ccccc1` the activity remaining [1] was 105% (inactive) and the remaining activity [2] was 100% (inactive).
For `CC(C)(Oc1ccc(C2CC2(Cl)Cl)cc1)C(=O)O` (stereo unspecified), the activity remaining [1] was 116% (inactive) and the remaining activity [2] was 114% (inactive).
`NC(=NCc1ccccc1)NC(=O)c1nc(Cl)c(N)nc1N` was tested, and the activity remaining [1] was 78.3% (inactive) and the remaining activity [2] was 94.8% (inactive).
With `Clc1ccc(C(c2ccccc2Cl)C(Cl)Cl)cc1` (stereo unspecified) the activity remaining [1] was 92.7% (inactive) and the remaining activity [2] was 111% (inactive).
`CC(C)Cn1c(=O)n(C)c(=O)c2[nH]cnc21` was tested, and the activity remaining [1] was 108% (inactive) and 118% (inactive) and the remaining activity [2] was 108% (inactive).
`Cc1ccc(Cl)c(Nc2ccccc2C(=O)O)c1Cl` was tested, and the activity remaining [1] was 93.4% (inactive) and the remaining activity [2] was 128% (inactive).
With `CCCN(CCC)CCc1cccc2c1CC(=O)N2` the activity remaining [1] was 98.7% (inactive) and the remaining activity [2] was 80.8% (inactive).
For `CCc1cccc2c3c([nH]c12)C(CC)(CC(=O)O)OCC3` (stereo unspecified), the activity remaining [1] was 116% (inactive) and the remaining activity [2] was 116% (inactive).
`Oc1ccc(/C=C/c2cc(O)cc(O)c2)cc1` was tested, and the activity remaining [1] was 110% (inactive) and the remaining activity [2] was 75.6% (inactive).
With `NNCCc1ccccc1` the activity remaining [1] was 112% (inactive) and the remaining activity [2] was 93.4% (inactive).
`Cc1cc(C(C)(C)C)c(O)c(C)c1CC1=NCCN1` was tested, and the activity remaining [1] was 114% (inactive) and the remaining activity [2] was 117% (inactive).
With `CC(=O)OCC1=C(C(=O)O)N2C(=O)[C@@H](NC(=O)Cc3cccs3)[C@H]2SC1` the activity remaining [1] was 109% (inactive) and the remaining activity [2] was 117% (inactive).
In the case of `CCN(CC)CC(=O)Nc1c(C)cccc1C`, the activity remaining [1] is reported as 101% (inactive) and the remaining activity [2] is reported as 109% (inactive).
For `CCN(CC)C(=S)SSC(=S)N(CC)CC`, the activity remaining [1] was 90.4% (inactive) and the remaining activity [2] was 89.3% (inactive).
With `NCCCCC(=O)O` the activity remaining [1] was 107% (inactive) and the remaining activity [2] was 104% (inactive).
With `CC(C)(C(=O)O)c1ccc(C(O)CCCN2CCC(C(O)(c3ccccc3)c3ccccc3)CC2)cc1` (stereo unspecified) the activity remaining [1] was 113% (inactive) and the remaining activity [2] was 107% (inactive).
With `NS(=O)(=O)c1cc2c(cc1Cl)NC=NS2(=O)=O` the activity remaining [1] was 113% (inactive) and the remaining activity [2] was 123% (inactive).
For `CN1Cc2c(N)cccc2C(c2ccccc2)C1` (stereo unspecified), the activity remaining [1] was 119% (inactive) and the remaining activity [2] was 109% (inactive).
In the case of `N[C@@H](Cc1ccc(O)c(O)c1)C(=O)O`, the activity remaining [1] is reported as 115% (inactive) and the remaining activity [2] is reported as 97% (inactive).
In the case of `NCCS`, the activity remaining [1] is reported as 117% (inactive) and the remaining activity [2] is reported as 110% (inactive).
For `CN1CCN(CC(=O)N2c3ccccc3C(=O)Nc3cccnc32)CC1`, the activity remaining [1] was 117% (inactive) and the remaining activity [2] was 94.6% (inactive).
For `COc1ccc(CN(CCN(C)C)c2ccccn2)cc1`, the activity remaining [1] was 118% (inactive) and the remaining activity [2] was 112% (inactive).
For `CNC[C@H](O)c1cccc(O)c1`, the activity remaining [1] was 103% (inactive) and the remaining activity [2] was 112% (inactive).
`CN(C)CCCC1(c2ccc(F)cc2)OCc2cc(C#N)ccc21` (stereo unspecified) was tested, and the activity remaining [1] was 102% (inactive) and the remaining activity [2] was 124% (inactive).
`Nc1nc(N)c2nc(-c3ccccc3)c(N)nc2n1` was tested, and the activity remaining [1] was 114% (inactive) and the remaining activity [2] was 93.9% (inactive).
For `CCN(CC)CCOCCOC(=O)C1(c2ccccc2)CCCC1`, the activity remaining [1] was 93.9% (inactive) and the remaining activity [2] was 113% (inactive).
With `Nc1c2c(nc3ccccc13)CCCC2O` (stereo unspecified) the activity remaining [1] was 105% (inactive) and the remaining activity [2] was 101% (inactive).
With `C=CCc1ccccc1OCC(O)CNC(C)C` (stereo unspecified) the activity remaining [1] was 110% (inactive) and the remaining activity [2] was 91.4% (inactive).
In the case of `COc1ccc2cc([C@H](C)C(=O)O)ccc2c1`, the activity remaining [1] is reported as 101% (inactive) and the remaining activity [2] is reported as 91.4% (inactive).
`Cn1cnc([N+](=O)[O-])c1Sc1ncnc2nc[nH]c12` was tested, and the activity remaining [1] was 113% (inactive) and the remaining activity [2] was 121% (inactive).
In the case of `OCCN1CCN(CCCN2c3ccccc3Sc3ccc(Cl)cc32)CC1`, the activity remaining [1] is reported as 121% (inactive) and the remaining activity [2] is reported as 112% (inactive).
In the case of `CN(C)CCCN1c2ccccc2Sc2ccc(Cl)cc21`, the activity remaining [1] is reported as 115% (inactive) and the remaining activity [2] is reported as 110% (inactive).
With `CC(C)C(=O)Nc1ccc([N+](=O)[O-])c(C(F)(F)F)c1` the activity remaining [1] was 115% (inactive) and the remaining activity [2] was 97.1% (inactive).
`NC(=O)NO` was tested, and the activity remaining [1] was 121% (inactive) and the remaining activity [2] was 117% (inactive).
With `CCCC(C(=O)OCCN(CC)CC)(c1ccccc1)c1ccccc1` the activity remaining [1] was 105% (inactive) and the remaining activity [2] was 118% (inactive).
For `NC(N)=NC(N)=Nc1ccccc1`, the activity remaining [1] was 123% (inactive) and the remaining activity [2] was 101% (inactive).
For `Cc1scc2c1N(C(=O)CN1CCN(C)CC1)c1ccccc1NC2=O`, the activity remaining [1] was 117% (inactive) and the remaining activity [2] was 105% (inactive).
In the case of `CN1C(=O)CC[C@H]1c1cccnc1`, the activity remaining [1] is reported as 101% (inactive) and the remaining activity [2] is reported as 122% (inactive).
`CC(C)[N+](C)(CCOC(=O)C1c2ccccc2Oc2ccccc21)C(C)C` was tested, and the activity remaining [1] was 105% (inactive) and the remaining activity [2] was 92.2% (inactive).
For `Cc1ccc(/C(=C\CN2CCCC2)c2ccccn2)cc1`, the activity remaining [1] was 103% (inactive) and the remaining activity [2] was 121% (inactive).
For `CCCCC1C(=O)N(c2ccccc2)N(c2ccccc2)C1=O`, the activity remaining [1] was 117% (inactive) and the remaining activity [2] was 102% (inactive).
In the case of `NCCc1cnc[nH]1`, the activity remaining [1] is reported as 112% (inactive) and the remaining activity [2] is reported as 112% (inactive).
With `CCCCNC(=O)NS(=O)(=O)c1ccc(C)cc1` the activity remaining [1] was 120% (inactive) and the remaining activity [2] was 95.4% (inactive).
`CCCCS(=N)(=O)CCC(N)C(=O)O` (stereo unspecified) was tested, and the activity remaining [1] was 102% (inactive) and the remaining activity [2] was 84.7% (inactive).
`CC1=C(/C=C/C(C)=C/C=C/C(C)=C\C(=O)O)C(C)(C)CCC1` was tested, and the activity remaining [1] was 116% (inactive) and the remaining activity [2] was 85.8% (inactive).
`C[C@](N)(Cc1ccc(O)c(O)c1)C(=O)O` was tested, and the activity remaining [1] was 121% (inactive) and the remaining activity [2] was 113% (inactive).
For `O=c1c(-c2ccc(O)cc2)coc2cc(O)cc(O)c12`, the activity remaining [1] was 109% (inactive) and the remaining activity [2] was 121% (inactive).
For `O=C(O)c1cccnc1Nc1cccc(C(F)(F)F)c1`, the activity remaining [1] was 117% (inactive) and the remaining activity [2] was 115% (inactive).
For `CC(CCc1ccccc1)NCC(O)c1ccc(O)c(C(N)=O)c1` (stereo unspecified), the activity remaining [1] was 121% (inactive) and the remaining activity [2] was 112% (inactive).
`C#CCN(C)Cc1ccccc1` was tested, and the activity remaining [1] was 122% (inactive) and the remaining activity [2] was 80.8% (inactive).
For `O=c1c(-c2ccc(O)cc2)coc2cc(O)ccc12`, the activity remaining [1] was 118% (inactive) and the remaining activity [2] was 99.6% (inactive).
`Cn1c(=O)c2[nH]cnc2n(C)c1=O` was tested, and the activity remaining [1] was 120% (inactive) and the remaining activity [2] was 111% (inactive) and 102% (inactive).
For `O=C1c2c(O)ccc(O)c2C(=O)c2c(NCCNCCO)ccc(NCCNCCO)c21`, the activity remaining [1] was 107% (inactive) and the remaining activity [2] was 110% (inactive).
`CCN(CC)CCNC(=O)c1ccc(NC(C)=O)cc1` was tested, and the activity remaining [1] was 92.5% (inactive) and the remaining activity [2] was 109% (inactive).
`CNC(=O)Oc1ccc2c(c1)[C@]1(C)CCN(C)[C@@H]1N2C` was tested, and the activity remaining [1] was 116% (inactive) and the remaining activity [2] was 110% (inactive).
With `CCN(CC)CCNC(=O)c1cc(S(C)(=O)=O)ccc1OC` the activity remaining [1] was 120% (inactive) and the remaining activity [2] was 104% (inactive).
With `O=C(CCCN1CCC(O)(c2ccc(Cl)cc2)CC1)c1ccc(F)cc1` the activity remaining [1] was 117% (inactive) and the remaining activity [2] was 100% (inactive).
In the case of `CN(C)[C@@H]1C(=O)C(C(N)=O)=C(O)[C@@]2(O)C(=O)C3=C(O)c4c(O)ccc(Cl)c4[C@@H](O)[C@H]3C[C@@H]12`, the activity remaining [1] is reported as 97% (inactive) and the remaining activity [2] is reported as 92.3% (inactive).
In the case of `CC(C)NCC(O)c1cc(O)cc(O)c1` (stereo unspecified), the activity remaining [1] is reported as 126% (inactive) and the remaining activity [2] is reported as 118% (inactive).
In the case of `O=c1n(CCCN2CCN(c3cccc(Cl)c3)CC2)nc2ccccn12`, the activity remaining [1] is reported as 112% (inactive) and the remaining activity [2] is reported as 118% (inactive).
`CN1CCN2c3ccccc3Cc3ccccc3C2C1` (stereo unspecified) was tested, and the activity remaining [1] was 119% (inactive) and the remaining activity [2] was 120% (inactive).
For `Cc1cn[nH]c1`, the activity remaining [1] was 102% (inactive) and the remaining activity [2] was 121% (inactive).
In the case of `CC1=NS(=O)(=O)c2cc(Cl)ccc2N1`, the activity remaining [1] is reported as 107% (inactive) and the remaining activity [2] is reported as 105% (inactive).
`Clc1ccccc1C(c1ccccc1)(c1ccccc1)n1ccnc1` was tested, and the activity remaining [1] was 113% (inactive) and the remaining activity [2] was 117% (inactive).
For `NS(=O)(=O)c1cc2c(cc1Cl)NCNS2(=O)=O`, the activity remaining [1] was 103% (inactive) and the remaining activity [2] was 102% (inactive).

Source: PubChem BioAssay
